Results as given in PubChem BioAssay AID485270 (The Scripps Research Institute Molecular Screening Center, 2010).
The campaign covered roughly 330,000 compounds. About 5,800 (1.8%) were called active. Rule as the data show it: active = inhibition mostly above about 38% (no sharp cut-off); inactive = mostly below about 40%. Only a selection was taken, and actives are over-represented in it overall.

biological target: Orexin/Hypocretin receptor type 1 (Homo sapiens) (UniProt O43613); assay: antagonists of human orexin 1 receptor (OX1R) (AID 485270); details: OX1R-expressing cells, FRET antagonist read-out; at 6.6 µM; stronger effect = higher value;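 also: 0% = agonist challenge alone and 100% = reference antagonist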
Sequence (O43613 whole entry, looked up): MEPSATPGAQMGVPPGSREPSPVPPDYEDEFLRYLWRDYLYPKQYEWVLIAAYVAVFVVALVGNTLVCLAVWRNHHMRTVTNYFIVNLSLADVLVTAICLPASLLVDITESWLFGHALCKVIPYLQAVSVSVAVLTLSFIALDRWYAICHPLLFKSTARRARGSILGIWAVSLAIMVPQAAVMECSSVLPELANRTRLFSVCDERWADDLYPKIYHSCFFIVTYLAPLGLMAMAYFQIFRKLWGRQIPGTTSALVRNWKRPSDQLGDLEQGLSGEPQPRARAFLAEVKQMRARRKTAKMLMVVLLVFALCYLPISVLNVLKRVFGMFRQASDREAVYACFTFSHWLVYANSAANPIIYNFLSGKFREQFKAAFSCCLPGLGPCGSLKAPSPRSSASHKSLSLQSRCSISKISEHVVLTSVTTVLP

inhibition, active:
CCOC(=O)C1Sc2[nH]c(=O)sc2C(c2ccc(Cl)cc2)C1C(=O)OCC (stereo not drawn) 49.6%, O=C(Cc1c(F)cccc1Cl)Nc1ncc([N+](=O)[O-])s1 43.1%, COc1ccc(C(=O)C(C)OC(=O)c2cccc(S(=O)(=O)Nc3c(C)n(C)n(-c4ccccc4)c3=O)c2)cc1 (stereo not drawn) 41.2%, Cc1c(/C=N\NC(=O)c2cc3ccccc3o2)c2ccccc2n1C 89.7%, Cc1ccc2nc3c(cc(C(=O)NCCc4ccccc4)c(=N)n3CC3CCCO3)c(=O)n2c1 (stereo not drawn) 57.5%, Cc1cccn2c(=O)c3cc(C(=O)NCCN4CCOCC4)c(=N)n(Cc4cccnc4)c3nc12 69.1%, Cc1ccccc1S(=O)(=O)N1[C@@H](c2cccc(Cl)c2)C(C(=O)O)=CC[C@H]1c1ccc(Cl)cc1 90.2%, COc1ccc(-n2c(C)cc(C(=O)CSc3nnc(-c4cccs4)o3)c2C)cc1 39.4%, CC(C)(C)c1cc(C(=O)N/N=C/c2ccc([N+](=O)[O-])s2)n[nH]1 56.3%, COc1ccc(CCNC(=O)/C(C#N)=C2\N=C(NC(=O)c3cccs3)c3ccccc32)cc1 110%, O=[n+]1c2c(n([O-])c3cc(Br)ccc31)CCC2 66%, S=c1[nH]nc(-c2cc(-c3ccccc3)n[nH]2)n1/N=C/c1c2ccccc2cc2ccccc12 117%, O=C(N/N=C/c1ccc([N+](=O)[O-])o1)c1cccc(S(=O)(=O)N2CCOCC2)c1 44.6%, Cc1cc(NC(=O)CSc2nccn2-c2ccc([N+](=O)[O-])cc2)no1 70.4%

inhibition, inactive:
CCN(C(=O)COC(=O)c1sccc1C)c1c(N)n(Cc2ccccc2)c(=O)[nH]c1=O 21.4%, CC(=O)C[C@H](O)CC(=O)[C@@H]1OC(=O)[C@@H](C)C/C=C\Cc2ccccc21 0.77%, COc1cc(C(=S)N2CCOCC2)cc(OC)c1OC(=O)c1cc([N+](=O)[O-])cc([N+](=O)[O-])c1 66.5%, O=C1CSc2ccc(C(=O)NCc3ccccn3)cc2N1 3.47%, COc1ccc(C)cc1NC(=O)CCS(=O)(=O)c1cccc2nonc12 48.1%, COc1ccccc1C(=O)COC(=O)COc1ccc(C#N)cc1 5.7%, Nc1ncnc2c1ncn2[C@@H]1O[C@H](CNS(=O)(=O)c2ccc(-c3ccno3)s2)[C@@H](O)[C@H]1O 6.23%, CC(=O)c1cccc(OCC(=O)OCC(=O)Nc2cc(S(=O)(=O)N3CCCCC3)ccc2C)c1 9.5%, CCOC(=O)c1c(NC(=O)C2CCN(S(=O)(=O)c3ccc(Cl)cc3)CC2)sc2c1CCCC2 6.08%, Cc1ccnc(SCC(=O)Nc2cccc(S(=O)(=O)N3CCOCC3)c2)n1 5.6%, O=[N+]([O-])c1cc(C(F)(F)F)ccc1NN=C1CCCC1 9.21%, Cc1cc(-c2ccc(C)c(S(=O)(=O)NCCCN(Cc3ccccc3)C(C)C)c2)on1 22.4%, O=C(NCC1CCCO1)c1cc(-c2ccccc2)nc2ccccc12 (stereo not drawn) -0.29%, COc1cc2ccccc2cc1C(=O)Nc1ccc(NC(=O)c2cccs2)cc1 10.3%, CC1CCCCC12NC(=O)N(CC(=O)OCc1c(F)cccc1Cl)C2=O (stereo not drawn) 11.8%, CCC(CO)Oc1cc(NC(=O)c2ccc(Cl)cc2)c2ncn(C(C)C)c2c1 (stereo not drawn) 0.25%, O=C(OCC(=O)N1CCN(C(=O)c2ccco2)CC1)c1c(Cl)cccc1Cl 9.98%, Cc1[nH]n(C)c(=O)c1C(=O)c1c(-c2c(Cl)cccc2Cl)noc1C 38.8%, CC(=O)Nc1ccc(NC(=S)NC(=O)c2ccc([N+](=O)[O-])c(C)c2)cc1 4.21%, Cc1ccc(NS(=O)(=O)c2c(C)[nH]c(C)c2C(=O)N2CCCCC2)c(C)c1 21.7%, C[C@H](CO)N1C[C@H](C)[C@H](CN(C)CC2CC2)Oc2ccc(NC(=O)CCN3CCOCC3)cc2C1=O -2.5%, COc1cc(C(=O)NCC(=O)N2CC=C(c3ccccc3)CC2)cc(OC)c1OC 13.7%, CCCCCCSc1ccc(-c2nc3ccc(Cl)cn3c2NCc2ccccc2)cc1 12.3%, COc1cc(OC)c(S(=O)(=O)Nc2ccccc2C(=O)O)cc1S(=O)(=O)Nc1ccccc1C(=O)O 3.5%, CCOc1ccc(/C=N/NC(N)=S)cc1 27.9%, CC(NC(=O)COC(=O)Cn1cc(C(F)(F)F)ccc1=O)c1ccccc1 (stereo not drawn) 3.44%, O=C(C1CC1)N1N=C2CCCCC2C1(O)C(F)(F)F (stereo not drawn) 5.9%, O=C(N[C@@H]1C/C=C\C[C@@H](CC(=O)N(CCO)Cc2ccccc2)C(=O)N[C@H](Cc2ccccc2)COC1=O)OCC1c2ccccc2-c2ccccc21 9.35%, COc1ccccc1C(=O)NCC(=O)OCC(=O)NNC(=O)c1ccc(Br)cc1 2.31%, CCc1ccccc1NC(=O)c1ccc2snnc2c1 19.6%, COc1ccc(C(=O)COC(=O)C(O)c2ccccc2)c(OC)c1 (stereo not drawn) 3.45%, COc1ccc(NS(=O)(=O)c2ccc(C(=O)Nc3c(C)n(C)n(-c4ccccc4)c3=O)cc2)cc1 8.89%, CCN(C(=O)COC(=O)CCC(=O)c1cccs1)C1CCCCC1 3.19%, CC1CCN(C(=O)COC(=O)c2cc(=O)[nH]c3ccccc23)CC1 3.71%, O=C(CNC(=O)c1ccccc1)Oc1ccc([N+](=O)[O-])cc1 19.6%, COc1cc(C)ccc1OCC(=O)OCC(=O)c1ccc[nH]1 11.8%, O=C(NCCN1CCOCC1)c1cc(-c2cccs2)nc2ccccc12 18.8%, COc1ccc(CNC(=O)CNC(=O)c2sc3ccccc3c2Cl)cc1OC 18.2%, CCc1noc(C)c1C(=O)Nc1nc2ccc(OC)cc2s1 25.1%, CCN(CC(=O)Nc1c(F)cccc1F)C(=O)c1ccc(Sc2nncn2C)c([N+](=O)[O-])c1 37%, Cn1cccc1C(=O)OCC(=O)NCCc1ccccc1 5.82%, CN(C(=O)c1cccc(NC(=O)C2CCN(C(=O)OC(C)(C)C)CC2)c1)C1CCC1 5.08%, CCN(C(=O)CSc1nnnn1-c1ccc(OC)cc1)C1CCS(=O)(=O)C1 (stereo not drawn) 8.67%, CCN1C[C@@H]2[C@@H]3C(=O)N(Cc4ccccc4)C(=O)[C@@H]3[C@](Cc3ccccc3)(C(=O)OC)N2C1=NC1CCCCC1 5.88%, Cc1ccc(/C=C/C(=O)Nc2ccc([N+](=O)[O-])c(NC(=O)/C=C/c3ccc(C)o3)c2)o1 13.2%, CCc1cccc2c(=O)c(C(=O)NCCCOC)c[nH]c12 21.4%, Cc1ccc(-c2noc(CSc3nnnn3-c3ccccc3)n2)cc1 5.93%, O=C(CSc1nnc(-c2c[nH]c3ccccc23)o1)c1ccccc1 29.7%, Cc1ccccc1SCC(=O)OCC(=O)N1CC(=O)Nc2ccccc21 0.4%, C=CCn1c(SCn2nnc3ccccc3c2=O)nnc1-c1ccc(Cl)cc1 25%, COc1ccc(C(=O)OCC(=O)c2ccc(C)c(S(=O)(=O)N3CCOCC3)c2)cc1OC 27.8%, COc1cccc(NC(=O)CSc2nnc(C3CCCCC3)n2N)c1 6.23%, O=C(Nc1ccccc1C(=O)Nc1ccncc1)c1ccc([N+](=O)[O-])cc1 16.2%, O=C(C[C@H]1C[C@H](C(=O)N2CCOCC2)[C@@]2(CCC3CCCC3)c3[nH]c4ccc(Cl)cc4c3CCN2C1=O)NCc1ccco1 14.4%, O=C(NCc1ccco1)C1CCCN(S(=O)(=O)c2ccccc2)C1 (stereo not drawn) 22.4%, O=[N+]([O-])c1ccc(NCCCN2CCOCC2)c(Cl)c1 10.8%, O=C(N/N=C/c1ccc(Cl)c(Cl)c1)c1ccc2nc[nH]c2c1 31.8%, COc1cccc(NC(=O)COc2cccnc2[N+](=O)[O-])c1 17.9%, CC(=NNC(=O)c1ccc2nc[nH]c2c1)c1ccc(Br)cc1 4.88%, Cn1c(N)c(C(=O)COC(=O)c2cnc(Cl)c(Cl)c2)c(=O)n(C)c1=O 6.46%, NCC(=O)c1cccc2ccc[n+]([O-])c12 10.5%, CCOC(=O)[C@H]1[C@H]2COc3cc(OC)ccc3[C@@H]2N2C(=O)CN(Cc3ccc(Cl)cc3)C(=O)[C@@]12C 7.39%, O=c1[nH]c(-c2ccccc2)c(-c2ccccc2)[nH]1 8.25%, O=C(COC(=O)c1ccc(Br)o1)NC12CC3CC(CC(C3)C1)C2 1.86%, CCOC(=O)c1ccc(NNC(C)=O)c([N+](=O)[O-])c1 26.7%, CCc1ccc(CN(C)C(=O)CCc2nnc(-c3ccc(-c4ccccc4)cc3)o2)nc1 3.52%, CSCCC1NC(=O)N(CC(=O)Nc2cccc(S(=O)(=O)N3CCCCCC3)c2)C1=O (stereo not drawn) 12.6%, CC1Cc2cc(/C(O)=C3\C(=O)C(=O)N(CCN4CCOCC4)C3c3ccccc3F)ccc2O1 (stereo not drawn) 6.48%, CC(OC(=O)c1ccc(Cl)cc1O)C(=O)NCCC1=CCCCC1 (stereo not drawn) 5.93%
